Experimental data: publication PMC7826789 (International Journal of Molecular Sciences, 2021)

Assays:
Settings in all cases: Compound Concentration (nM):1000
PIK3CB = system: PIK3CB
PIK3CD = system: PIK3CD
PIK3CG = system: PIK3CG
PIK4CB = system: T1, PIK4CB
T1 construct: gene PI4KB

PIKFYVE = system: PIKFYVE
PIM1 = system: PIM1
PIM2 = system: PIM2
PIM3 = system: PIM3
PIP5K1A = system: PIP5K1A
PIP5K1C = system: PIP5K1C
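Further: KINOMEscan scanMAX binding as percent activity remaining versus control; lower means stronger binding.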

Row | Compound | Percent Control (PIK3CB) | Percent Control (PIK3CD) | Percent Control (PIK3CG) | Percent Control (PIK4CB) | Percent Control (PIKFYVE) | Percent Control (PIM1) | Percent Control (PIM2) | Percent Control (PIM3) | Percent Control (PIP5K1A) | Percent Control (PIP5K1C)
1 | C[C@@H](Oc1cc(-n2cnc3ccc(OC4CCN(C)CC4)cc32)sc1C(N)=O)c1ccccc1Cl [GSK579289A] | 20% | 27% | 11% | 100% | 15% | 19% | 100% | 29% | 21% | 72%
2 | COC(=O)Nc1nc2ccc(Oc3ccc(NC(=O)Nc4cc(C(F)(F)F)ccc4F)cc3)cc2s1.Cl [GW693917A] | 100% | 76% | 100% | 95% | 100% | 100% | 100% | 100% | 100% | 100%
3 | O=C1Nc2ccc(C(=O)c3ccco3)cc2C1=Cc1cc(Cl)c(O)c(Cl)c1 [GW406108X] | 100% | 79% | 47% | 0.8% | 88% | 32% | 61% | 9.9% | 88% | 43%
4 | CCn1c(-c2nonc2N)nc2c(C#CC(C)(C)O)nc(OCCNC)cc21.Cl [GSK949675] | 91% | 82% | 73% | 100% | 20% | 100% | 56% | 100% | 79% | 0%
5 | COc1ccccc1-c1cc(/C=C2\C(=O)Nc3ncc(Br)cc32)cc(Br)c1O [GW442130X] | 80% | 64% | 65% | 68% | 30% | 100% | 96% | 100% | 86% | 100%
6 | CCS(=O)(=O)c1ccc(OC)c(Nc2ncc(-c3cccc(OC)c3)o2)c1 [GW580509X] | 100% | 93% | 100% | 40% | 91% | 100% | 100% | 100% | 100% | 17%
7 | COc1cc(N2CCN(C(C)C)CC2)ccc1Nc1nc(Nc2ccc(F)cc2C(=O)NC[C@@H](O)CO)c2cc[nH]c2n1 [GSK1392956A] | 96% | 80% | 100% | 100% | 95% | 100% | 100% | 100% | 100% | 100%
8 | Nc1ncnc2occ(-c3ccc(NC(=O)Nc4cc(C(F)(F)F)ccc4F)cc3)c12 [GW770249X] | 100% | 100% | 100% | 100% | 95% | 100% | 100% | 100% | 100% | 90%
9 | NS(=O)(=O)c1ccc(N/N=C2\C(=O)Nc3ccc(-c4cnco4)cc32)cc1 [GW276655] | 98% | 88% | 83% | 75% | 100% | 45% | 96% | 56% | 26% | 55%
10 | NS(=O)(=O)c1ccc(N/N=C2\C(=O)Nc3ccc(Cl)cc32)cc1 [GW280670X] | 100% | 94% | 100% | 100% | 94% | 100% | 100% | 100% | 100% | 80%
11 | COc1cc(/C=N/Nc2ncnc3[nH]ncc23)ccc1O [GW578748X] | 54% | 100% | 24% | 5% | 28% | 83% | 100% | 53% | 78% | 0%
12 | COc1cc2ncn(-c3cc(O[C@H](C)c4ccccc4Cl)c(C(N)=O)s3)c2cc1OC [GSK237701A] | 31% | 28% | 12% | 67% | 74% | 88% | 100% | 66% | 0% | 9.9%
13 | Cl.c1ccc(Cc2nc3ccc(Nc4ncnc5ccccc45)cc3[nH]2)cc1 [GR269666A] | 100% | 98% | 100% | 100% | 100% | 100% | 100% | 100% | 100% | 86%
14 | CCc1ccc(Oc2nccc(-c3c(-c4ccc(F)cc4)ncn3C3CCNCC3)n2)cc1 [SB-242719] | 99% | 72% | 95% | 100% | 100% | 100% | 100% | 100% | 87% | 100%
15 | COc1cc(C)c(N(C)C(=O)CN(C)C)cc1Nc1nc(Nc2cccc(F)c2C(N)=O)c2cc[nH]c2n1 [GSK2219385] | 100% | 75% | 100% | 85% | 97% | 90% | 92% | 86% | 100% | 100%
16 | COc1ccc2[nH]c3c4[nH]c5ccc(OC)cc5c4c4c(c3c2c1)C(=O)NC4=O [GW296115X] | 88% | 64% | 87% | 100% | 0% | 46% | 0.5% | 2.6% | 100% | 81%
17 | COc1ccc2cc(-c3c(-c4ccncc4)nc(-c4ccc(S(C)(=O)=O)cc4C)n3C)ccc2c1 [SB-633825] | 94% | 100% | 79% | 69% | 100% | 78% | 97% | 80% | 95% | 100%
18 | Cl.O=C(O[C@H]1CN[C@H](C#Cc2cc3ncnc(Nc4ccc5c(cnn5Cc5ccccc5)c4)c3s2)C1)N1CCOCC1 [GSK200398A] | 100% | 100% | 100% | 100% | 100% | 100% | 100% | 100% | 100% | 99%
19 | Cl.O=C(Nc1ccc(Oc2ccc3[nH]c(NC(=O)c4ccccc4)nc3c2)cc1)Nc1cc(C(F)(F)F)ccc1F [GW709042A] | 100% | 76% | 100% | 100% | 100% | 100% | 100% | 100% | 100% | 98%
20 | Cl.O=C(Nc1ccc(Oc2ccc3[nH]c(NC(=O)c4ccco4)nc3c2)cc1)Nc1cc(C(F)(F)F)ccc1F [GW683134A] | 100% | 90% | 100% | 100% | 100% | 100% | 100% | 100% | 100% | 98%
